In PubChem BioAssay:
“And” between values parts separate entries of the source, which are not always exact repeats. Identical values can stand only once. Results filed as inconclusive are left out. The source made the active and inactive calls.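 Rule for the calls, unless noted: active = normalized viability below 100% at a tested concentration; inactive = the rest.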

Experiments:
[1] = viability loss in pontine glioma line – cell-based, SU-DIPG-XXV, MIPE5.0, CellTiter-Glo, qHTS, dose response (AID 1347065; cut-off not given, nearly all actives have AC50 up to about 26 µM;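 note: cells exposed to compound for 48 hours before ATP readout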); settings: CellTiter-Glo ATP luminescence
[2] = SU-DIPG-VI glioma cell viability, MIPE4.0 library, CellTiter-Glo luminescence, qHTS (AID 1347066; cut-off not given, nearly all actives have AC50 up to about 30 µM;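 note: cells exposed to compound for 48 hours before readout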); settings: CellTiter-Glo ATP luminescence
[3] = JHH-DIPG-1 glioma cell viability, MIPE5.0 library, CellTiter-Glo luminescence, qHTS (AID 1347067; cut-off not given, nearly all actives have AC50 up to about 26 µM;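 note: cells exposed to compound for 48 hours before readout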); settings: JHH-DIPG-1 glioma viability, CellTiter-Glo ATP luminescence
[4] = SU-DIPG-XXV glioma cell viability, MIPE5.0 library, qHTS (AID 1347068; cut-off not given, nearly all actives have IC50 up to about 30 µM)
[5] = sensitizers of A549 cells to miR-34 induction, primary screen, imaging, A549 dox-inducible miR-34, nuclei and caspase counts (AID 1347080;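 active = compounds whose cell count with miR-34 switched on is under 0.7 times the count with it off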); settings: A549 miR-34 inducible, Hoechst nuclei count, 48 h
[6] = phospholipid biosynthesis inhibitors in animal cells, primary screen, cell-based, LOPAC library, screen 4 (AID 1347384; call rule not given here); settings: phospholipid biosynthesis inhibition screen, at 10 µM
[7] = survival rescue of mitochondrial mutant cells in low glucose, primary screen, MELAS cybrids, Rieske KO mouse fibroblasts, CellTiter-Glo (AID 1508586;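 active = mean z-score across replicates of 1.96 or higher in either the MELAS or the Rieske mutant cell line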;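 note: z relative to plate mean and SD of compound and empty wells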)
[8] = ovarian cancer cell viability with rucaparib, profiling panel, oncology-focused library, rucaparib conditional (AID 1508598); settings: patient-derived ovarian cancer cells, CellTiter-Glo viability, 144 h, stronger effect = lower value
[9] = target: NAD(+) hydrolase SARM1 (Homo sapiens) (UniProt Q6SZW1); assay: SARM1 TIR NADase inhibitors, cell lysate, NAD-Glo luminescence (AID 1508614;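 active = compound whose remaining NAD level is above about 45 nM, limit read from the data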;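 note: higher remaining NAD means stronger inhibition of SARM1 NADase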); settings: SAM-TIR HEK293T lysate NADase, at 1 µM, stronger effect = higher value
Chain of NAD(+) hydrolase SARM1 (Homo sapiens) (Q6SZW1 whole entry, looked up, the tested form may be a part): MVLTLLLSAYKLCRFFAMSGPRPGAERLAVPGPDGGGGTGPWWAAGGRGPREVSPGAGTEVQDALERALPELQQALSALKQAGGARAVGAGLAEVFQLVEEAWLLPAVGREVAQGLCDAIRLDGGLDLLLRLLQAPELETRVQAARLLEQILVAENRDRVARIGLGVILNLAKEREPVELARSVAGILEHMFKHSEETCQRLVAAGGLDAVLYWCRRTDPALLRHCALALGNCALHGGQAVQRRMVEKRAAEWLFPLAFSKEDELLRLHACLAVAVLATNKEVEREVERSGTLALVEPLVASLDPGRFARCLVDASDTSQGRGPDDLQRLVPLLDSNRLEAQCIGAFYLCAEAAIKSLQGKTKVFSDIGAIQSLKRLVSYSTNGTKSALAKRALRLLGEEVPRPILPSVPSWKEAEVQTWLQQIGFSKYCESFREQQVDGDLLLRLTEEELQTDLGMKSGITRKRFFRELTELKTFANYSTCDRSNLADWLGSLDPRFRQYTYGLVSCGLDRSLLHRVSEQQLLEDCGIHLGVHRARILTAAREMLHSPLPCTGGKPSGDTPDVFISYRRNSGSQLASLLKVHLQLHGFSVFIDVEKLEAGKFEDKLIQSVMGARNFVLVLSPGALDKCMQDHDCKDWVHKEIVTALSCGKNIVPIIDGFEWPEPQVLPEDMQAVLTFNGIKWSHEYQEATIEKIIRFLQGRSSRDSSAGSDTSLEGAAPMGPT

[10] = target: Mitogen-activated protein kinase 7 (Homo sapiens) (UniProt Q13164); assay: ERK5 transactivation activators in reporter cells, primary screen, cell-based, HTS (AID 1508626;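 active = luciferase signal above three times the same-plate solvent-only control wells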;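 note: luciferase driven by Gal4-ERK5 fusion binding five Gal4 sites before minimal TATA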); settings: HeLa Gal4-ERK5 transactivation, 18 h, at 5 µM, stronger effect = higher value
Chain of Mitogen-activated protein kinase 7 (Homo sapiens) (Q13164 whole entry, looked up, the tested form may be a part): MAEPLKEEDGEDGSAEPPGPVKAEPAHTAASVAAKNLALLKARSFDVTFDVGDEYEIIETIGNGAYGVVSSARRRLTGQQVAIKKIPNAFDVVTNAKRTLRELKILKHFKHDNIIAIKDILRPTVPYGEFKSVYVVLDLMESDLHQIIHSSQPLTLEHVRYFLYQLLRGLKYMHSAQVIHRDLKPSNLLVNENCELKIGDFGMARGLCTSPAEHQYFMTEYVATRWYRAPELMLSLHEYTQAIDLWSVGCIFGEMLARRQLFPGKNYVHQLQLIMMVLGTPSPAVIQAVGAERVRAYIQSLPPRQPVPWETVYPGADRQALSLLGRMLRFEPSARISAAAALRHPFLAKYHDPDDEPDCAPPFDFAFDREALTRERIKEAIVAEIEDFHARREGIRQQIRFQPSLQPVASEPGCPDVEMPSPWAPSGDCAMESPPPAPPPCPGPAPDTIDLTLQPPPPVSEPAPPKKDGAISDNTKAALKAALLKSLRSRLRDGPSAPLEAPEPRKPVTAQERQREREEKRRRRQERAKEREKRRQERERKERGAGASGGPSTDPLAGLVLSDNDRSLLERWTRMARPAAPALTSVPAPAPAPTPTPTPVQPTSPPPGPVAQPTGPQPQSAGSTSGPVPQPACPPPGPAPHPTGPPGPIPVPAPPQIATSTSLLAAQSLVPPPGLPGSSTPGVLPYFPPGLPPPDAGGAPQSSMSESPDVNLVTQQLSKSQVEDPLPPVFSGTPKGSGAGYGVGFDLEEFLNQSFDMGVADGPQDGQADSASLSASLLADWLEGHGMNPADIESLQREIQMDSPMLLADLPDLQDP

[11] = viability rescue of complex I mutant cybrids, primary screen, cell-based, galactose medium, ATP luminescence (AID 1645843;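 active = z-score of at least 1.8 in each of two replicates, scored against plate mean and spread of sample wells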;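 note: positive z means more ATP and so rescue of galactose-driven cybrid death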); settings: complex I mutant cybrid cells, 72 h, stronger effect = higher value
[12] = LFS_MB_P medulloblastoma growth inhibition, cell-based, chromothripsis tumors, cisplatin or BGB combos (AID 1671449; in the data active = inhibition above about 80%;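 note: cells exposed for 96 hours; 0% = vehicle DMSO and 100% = killing by high DMSO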); settings: LFS_MB_P medulloblastoma cells
[13] = HDN33 neuroblastoma growth inhibition, cell-based, chromothripsis tumors, cisplatin or BGB combos (AID 1671450; in the data active = inhibition above about 80%;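 note: cells exposed to compound for four days; 0% = vehicle DMSO and 100% = cell killing by high DMSO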); settings: HDN33 neuroblastoma cells, stronger effect = higher value
[14] = ICB984 medulloblastoma cell growth inhibition, synergistic combos for chromothripsis tumors, cisplatin or BGB combos (AID 1671451; call rule not given here;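 note: cells exposed for 96 hours before readout; 0% = vehicle DMSO and 100% = killing by high DMSO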); settings: ICB984 medulloblastoma cells, drug combinations, stronger effect = higher value
[15] = LFS_MB_1R medulloblastoma cell growth inhibition, synergistic combos for chromothripsis tumors, cisplatin or BGB combos (AID 1671452; in the data active = inhibition above about 80%;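 note: cells exposed for 96 hours before readout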); settings: LFS_MB_1R medulloblastoma cells, stronger effect = higher value
[16] = HTB85 osteosarcoma cell growth inhibition, synergistic combos for chromothripsis tumors, BGB or cisplatin IC20 combos (AID 1671453; in the data active = inhibition above about 80%;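 note: cells exposed for 96 hours before readout; 0% = vehicle DMSO and 100% = high DMSO killing control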); settings: HTB85 osteosarcoma cells, drug combinations, stronger effect = higher value
[17] = CRL2098 osteosarcoma cell growth inhibition, synergistic combos for chromothripsis tumors, BGB or cisplatin IC20 combos (AID 1671454; in the data active = inhibition above about 80%;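 note: cells exposed for 96 h before readout; 0% = vehicle DMSO and 100% = killing by high DMSO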); settings: CRL2098 osteosarcoma cells, drug combinations, stronger effect = higher value
[18] = HD-MB03 medulloblastoma cell growth inhibition, synergistic combos for chromothripsis tumors, BGB or cisplatin IC20 combos (AID 1671455; in the data active = inhibition above about 83%;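 note: 0% = vehicle DMSO and 100% = high DMSO as cytotoxic control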); settings: HD-MB03 medulloblastoma cells, stronger effect = higher value
[19] = measured here: combination with BGB IC40, at 0.05 µM

NC(=O)NO
outcome [1]: inactive
outcome [2]: inactive
outcome [3]: inactive
outcome [4]: inactive
fold change ([5]; stronger effect = lower value, cell number ratio, induced over uninduced): 0.975 (inactive) and 0.894 (inactive) and 0.861 (inactive)
fold change ([5]; measured here: relative caspase fold change +Dox/-Dox): 1.12 and 0.968 and 1.05
cell count ([5]; measured here: total cells with miR-34 induction, stronger effect = lower value): 10300 and 8660 and 7880
cell count ([5]; measured here: total cells without miR-34 induction): 10600 and 9680 and 9160
outcome [6]: inactive
z-score ([7]; MELAS cybrid survival, CellTiter-Glo 48 h, stronger effect = higher value): -0.326 (inactive)
z-score ([7]; Rieske KO mouse fibroblast survival, CellTiter-Glo 72 h): 0.485
viability ([8]; at 0.000305 µM, OCI-C5x cells, with rucaparib 10 µM, 100% = cells with rucaparib alone): 105% (inactive)
viability ([8]; at 0.000305 µM, OCI-C5x cells, without rucaparib): 113% (inactive)
viability ([8]; at 0.000305 µM, OCI-P5x cells, with rucaparib 20 µM, 100% = cells with rucaparib alone): 95.9% (active)
viability ([8]; at 0.000305 µM, OCI-P5x cells, without rucaparib): 97.6% (active)
viability ([8]; at 0.00122 µM, OCI-C5x cells, with rucaparib 10 µM, 100% = cells with rucaparib alone): 111% (inactive)
viability ([8]; at 0.00122 µM, OCI-C5x cells, without rucaparib): 112% (inactive)
viability ([8]; at 0.00122 µM, OCI-P5x cells, with rucaparib 20 µM, 100% = cells with rucaparib alone): 98.6% (active)
viability ([8]; at 0.00122 µM, OCI-P5x cells, without rucaparib): 102% (inactive)
viability ([8]; at 0.00488 µM, OCI-C5x cells, with rucaparib 10 µM, 100% = cells with rucaparib alone): 105% (inactive)
viability ([8]; at 0.00488 µM, OCI-C5x cells, without rucaparib): 104% (inactive)
viability ([8]; at 0.00488 µM, OCI-P5x cells, with rucaparib 20 µM, 100% = cells with rucaparib alone): 101% (inactive)
viability ([8]; at 0.00488 µM, OCI-P5x cells, without rucaparib): 109% (inactive)
viability ([8]; at 0.0195 µM, OCI-C5x cells, with rucaparib 10 µM, 100% = cells with rucaparib alone): 104% (inactive)
viability ([8]; at 0.0195 µM, OCI-C5x cells, without rucaparib): 115% (inactive)
viability ([8]; at 0.0195 µM, OCI-P5x cells, with rucaparib 20 µM, 100% = cells with rucaparib alone): 106% (inactive)
viability ([8]; at 0.0195 µM, OCI-P5x cells, without rucaparib): 109% (inactive)
viability ([8]; at 0.0781 µM, OCI-C5x cells, with rucaparib 10 µM, 100% = cells with rucaparib alone): 116% (inactive)
viability ([8]; at 0.0781 µM, OCI-C5x cells, without rucaparib): 106% (inactive)
viability ([8]; at 0.0781 µM, OCI-P5x cells, with rucaparib 20 µM, 100% = cells with rucaparib alone): 106% (inactive)
viability ([8]; at 0.0781 µM, OCI-P5x cells, without rucaparib): 116% (inactive)
viability ([8]; at 0.313 µM, OCI-C5x cells, with rucaparib 10 µM, 100% = cells with rucaparib alone): 109% (inactive)
viability ([8]; at 0.313 µM, OCI-C5x cells, without rucaparib): 114% (inactive)
viability ([8]; at 0.313 µM, OCI-P5x cells, with rucaparib 20 µM, 100% = cells with rucaparib alone): 103% (inactive)
viability ([8]; at 0.313 µM, OCI-P5x cells, without rucaparib): 110% (inactive)
viability ([8]; at 1.25 µM, OCI-C5x cells, with rucaparib 10 µM, 100% = cells with rucaparib alone): 102% (inactive)
viability ([8]; at 1.25 µM, OCI-C5x cells, without rucaparib): 116% (inactive)
viability ([8]; at 1.25 µM, OCI-P5x cells, with rucaparib 20 µM, 100% = cells with rucaparib alone): 96.8% (active)
viability ([8]; at 1.25 µM, OCI-P5x cells, without rucaparib): 110% (inactive)
viability ([8]; at 5 µM, OCI-C5x cells, with rucaparib 10 µM, 100% = cells with rucaparib alone): 105% (inactive)
viability ([8]; at 5 µM, OCI-C5x cells, without rucaparib): 114% (inactive)
viability ([8]; at 5 µM, OCI-P5x cells, with rucaparib 20 µM, 100% = cells with rucaparib alone): 109% (inactive)
viability ([8]; at 5 µM, OCI-P5x cells, without rucaparib): 111% (inactive)
remaining NAD [9]: 10 nM (inactive)
luciferase signal [10]: 44 AU (inactive)
z-score [11]: 0.03 (inactive)
inhibition ([12]; at 0.5 µM, stronger effect = higher value): -32.5% (inactive)
inhibition ([12]; measured here: combination with BGB IC20, at 0.005 µM): -13.7%
inhibition ([12]; measured here: combination with BGB IC40, at 0.005 µM): 33.3%
inhibition [12, 19]: -4.05%
inhibition ([12]; measured here: combination with cisplatin, at 0.5 µM, stronger effect = higher value): -74.7%
inhibition ([12]; measured here: combination with cisplatin, at 5 µM, stronger effect = higher value): 7.33%
inhibition ([13]; BGB combo, at 5 µM): 4.14%
inhibition ([13]; at 0.5 µM): -0.11% (inactive)
inhibition ([13]; cisplatin combo, at 5 µM): 7.9%
inhibition ([13]; measured here: with BGB IC20 combination, at 0.5 µM): 1.89%
inhibition ([13]; measured here: with cisplatin IC20 combination, at 0.5 µM): -0.484%
inhibition ([13]; single agent, at 5 µM): 3.76%
inhibition ([14]; BGB IC20 combo, at 0.005 µM): -9.77%
inhibition ([14]; BGB IC40 combo, at 0.005 µM): -3.4%
inhibition ([14]; BGB IC40 combo, at 0.05 µM): -15.1%
inhibition ([14]; at 0.5 µM): -0.36% (inactive)
inhibition ([14]; cisplatin combo, at 0.05 µM): -15.1%
inhibition ([14]; cisplatin combo, at 0.5 µM): -15.2%
inhibition ([14]; cisplatin combo, at 5 µM): -5.34%
inhibition ([14]; measured here: 5 uM single agent, at 5 µM): -13.7%
inhibition ([15]; at 0.5 µM): -11.7% (inactive)
inhibition [15, 19]: -14.3%
inhibition ([15]; measured here: combination with cisplatin, at 0.5 µM): 23.3%
inhibition ([15]; measured here: combination with cisplatin, at 5 µM): 27.3%
inhibition ([16]; at 0.5 µM): 4.31% (inactive)
inhibition ([16]; measured here: with BGB IC20, at 0.5 µM): -11.6%
inhibition ([16]; measured here: with BGB IC20, at 5 µM): 7.32%
inhibition ([16]; measured here: with cisplatin IC20, at 0.5 µM): -0.499%
inhibition ([16]; measured here: with cisplatin IC20, at 5 µM): 13.2%
inhibition ([16]; single agent, at 5 µM): 18.4%
inhibition ([17]; at 0.5 µM): -5.49% (inactive)
inhibition ([17]; measured here: combination with BGB at IC20, at 0.5 µM): -9.56%
inhibition ([17]; measured here: combination with cisplatin at IC20, at 0.5 µM): 4.43%
inhibition ([18]; at 0.5 µM): -4.93% (inactive)
inhibition ([18]; measured here: combo with BGB at IC20, at 0.5 µM): -2.45%
inhibition ([18]; measured here: combo with cisplatin at IC20, at 0.5 µM): -8.29%
